Our source for the Potency values is PubChem BioAssay (NCATS).

Each structure is given as a SMILES string. A number with no mark means an inactive call. No rule for the calls is given here. Some results are limits rather than exact numbers.
Potency is read from the fitted curve at half-maximal effect.

The subject of this assay is HIV-1 nucleocapsid protein NCp7 (binding to TG oligonucleotide). In words: HIV Nucleocapsid (AID 346).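 Also: potency is for inhibitors that block NC binding and lower polarization.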 The following applies: HIV-1 NC / fluorescein-TGTGTGTG probe, fluorescence polarization. Summed up: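 HIV-1 NC (100 nM) binding to fluorescein-labelled ssDNA TG4xF (10 nM) in Hepes pH 7.5, 250mM NaCl, 1uM ZnCl2, TCEP and 2-mercaptoethanol; compounds pin-transferred, 1 hr room temperature, fluorescence polarization read on CCD imager.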
(In general: In fluorescence polarisation assays a small probe gives low polarisation when free and higher when bound to something large.)
Consider `COCCn1c(=O)c(-c2ccccc2)nc2cnc(Nc3ccccc3)nc21`, for which the Potency is greater than 20 µM.
The same measure for `COc1ccc2[nH]cc(CCNc3ncnc4ccc(-c5cccnc5)cc34)c2c1`: greater than 20 µM; for `N#Cc1ccc(CN2CCC3(CCNCC3)CC2)cc1`: greater than 20 µM.
As for `COc1ccc(C(=O)N2CCC3(CCN(Cc4ccc(C#N)cc4)CC3)CC2)cc1`, the Potency was greater than 20 µM.
The same measure for `O=C(c1csnn1)N1CCC2(CCN(Cc3ccccc3)CC2)CC1`: greater than 20 µM; for `Cn1cccc1C(=O)N1CCC[C@@]2(CCN(Cc3nccs3)C2)C1`: greater than 20 µM.
On to `COc1ccc(CNc2ccnc(-c3cccc(NS(C)(=O)=O)c3)n2)c(OC)c1`, for which the Potency was greater than 20 µM.
With `COc1cccc(Cn2c(=O)c(-c3ccccc3)nc3cnc(N(C)C)nc32)c1`, the Potency was greater than 20 µM.
The same measure for `O=C(Nc1cccc(F)c1)N1CC[C@@]2(CCCN(S(=O)(=O)c3ccccc3)C2)C1`: greater than 20 µM; for `Cc1cccc(CNc2nc(-c3c(C)noc3C)nc3ccccc23)c1`: greater than 20 µM.
For the compound `CS(=O)(=O)Nc1cccc(-c2nccc(NCc3cccs3)n2)c1`, the Potency is greater than 20 µM.
The same measure for `CS(=O)(=O)N1CCC[C@@]2(CCN(C(=O)Nc3cccc(C#N)c3)C2)C1`: greater than 20 µM.
`Cn1cc(-c2nc3cncnc3n(Cc3ccccc3Cl)c2=O)c2ccccc21`: the Potency is greater than 20 µM.
Take `CNc1ccnc(-c2c(C)noc2C)n1`: the Potency is greater than 20 µM.
The same measure for `Cc1ccccc1-c1ccc2ncnc(N3CCNCC3)c2c1`: greater than 20 µM.
